Common to all, as to experiment: NCI-60 one-dose screen, 48 h (100 = growth as untreated, 0 = no growth, -100 = all killed)
Holding throughout (conditions): 10 µM unless noted

Test [1] has as its system NCI-H23 lung.
The subject of test [2] is NCI-H226 lung.
Test [3] has as its system NCI-H322M lung.
Test [4] relates to HOP-62 NSCLC.
For test [5], the system named is NCI-H460 lung.
Test [6] deals with HOP-92 NSCLC.
Test [7] deals with NCI-H522 lung.
In test [8] the test system is A549/ATCC NSCLC.
In test [9] the test system is 786-0 renal.
Test [10] deals with COLO 205 colon.

The panel holds about 83,000 compounds, 20% with a hit somewhere; the sample as a whole holds those more often.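 Activity criterion: percent growth below 10, measured after cells in 96-well plates were exposed to a single compound concentration for 48 hours.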 Unmarked numbers belong to inactive results. Active and inactive are the calls of the source.

In the case of `C=CCOc1ccc(Cl)cc1Cl`, the growth in [1] is 111%; in [2], 104%; in test [3], 113%; in test [4] it was 113%; in test [5], 110%; in test [6] it was 77.3%. For the same molecule, the growth was 108% in test [7], 109% in test [8], 104% in test [9] and 109% in test [10].

`CCOC(=O)c1c[nH][nH]c1=O`: the growth is 93.4% in test [1]; 101% in test [2]; 122% in [3]; 89.2% in test [4]; 106% in test [5]; 111% in test [6]. Also, the growth in test [7] was 103%; in test [8] it was 125%; in test [9], 94.3%; in test [10] it was 124%.

On to `Cn1/c(=N\N=C\c2ccccc2OCCO)sc2ccccc21`, for which the growth in [1] was 101%; in test [2], 88.3%; in [3], 80.7%; in [4], 106%; in test [5], 101%; in test [6], 82.5%. Also, the growth was 90% in [7], 102% in test [8], 115% in test [9] and 91% in test [10].

Consider `CS(=O)CC(=N\O)/C(CS(C)=O)=N\O` (stereo not given), for which the growth in test [1] was 106%; in test [2], 110%; in test [3], 98%; in test [4], 102%; in test [5], 111%; in [6], 105%. The growth in test [7] is 96%; in [8], 97.4%; in test [9] it was 99.2%; in test [10] it was 106%.

In the case of `CCOC(=O)c1ccc(NC(=O)Nc2nccs2)cc1`, the growth in test [1] was 19.4%; in [2] it was 19.9%; in test [3], 41.3%; in test [4], 20.6%; in test [5], -44.2% (active); in test [6], -7.86% (active). The growth in test [7] was -43.5% (active); in test [8] it was 10.6%; in test [9], -7.93% (active); in [10], -82.9% (active).

Consider `Clc1cccc(Cl)c1C1CSc2ccccc2N=C1c1ccccc1` (stereo not given), for which the growth is 75.6% in test [1]; 82.7% in [2]; 86.3% in [3]; 84.6% in test [4]; 83.1% in [5]; 75.4% in test [6]. The growth was 63.6% in test [7], 73.8% in [8], 90.6% in test [9] and 102% in test [10].

As to `COc1cc(N)c2ncccc2c1Cl`, the growth was 104% in [1]; 96% in [2]; 97.9% in [3]; 102% in test [4]; 109% in test [5]; 101% in test [6]. The growth in test [7] is 81.8%; in test [8], 103%; in test [9] it was 95%; in test [10], 116%.

Regarding `Nc1cc2c(cc1Cl)C(=O)c1ccccc1C2=O`, the growth is 0.869% (active) in [1]; 12.7% in test [2]; 30.2% in test [3]; 26.8% in test [4]; 0.87% (active) in test [5]; -1.69% (active) in test [6]. In addition, the growth in [7] is 65%; in test [8], 27.2%; in test [9] it was -19% (active); in test [10], 76.2%.

For the molecule `NC(=O)N1CCOCC1`, the growth in test [1] was 106%; in [2], 100%; in [3], 106%; in test [4], 95.4%; in [5] it was 108%; in test [6], 72.9%. In addition, the growth was 94.2% in test [7], 106% in [8], 108% in test [9] and 113% in test [10].

Regarding `CC(=O)N(C)N=Nc1ccc(C)cc1`, the growth in test [1] was 95%; in test [2], 97.7%; in [3], 92.3%; in test [4], 95.8%; in [5] it was 116%; in test [6], 100%. In addition, the growth in [7] is 92.9%; in test [8], 113%; in test [9], 99.9%; in test [10], 115%.

`O=C(CCl)Oc1ccc([N+](=O)[O-])cc1`: the growth is 108% in [1]; 102% in test [2]; 106% in test [3]; 98.9% in test [4]; 107% in test [5]; 78.5% in test [6]. The growth was 107% in [7], 108% in [8], 108% in [9] and 116% in test [10].

As to `Cc1cccc2ccccc12`, the growth is 104% in test [1]; 97% in [2]; 103% in [3]; 102% in test [4]; 104% in test [5]; 100% in test [6]. For the same molecule, the growth is 97.3% in [7], 96.9% in test [8], 97.9% in test [9] and 117% in [10].

On to `O=Cc1ccc(Cl)c(Cl)c1`, for which the growth was 99.1% in test [1]; 98.1% in [2]; 106% in [3]; 97% in test [4]; 107% in test [5]; 68.5% in [6]. The growth was 96.5% in [7], 102% in test [8], 109% in [9] and 104% in [10].

In the case of `CCOc1ccc(C(=O)NCC(C)C)cc1`, the growth is 107% in [1]; 104% in test [2]; 101% in test [3]; 95.8% in test [4]; 103% in test [5]; 103% in test [6]. In addition, the growth was 97.8% in test [7], 108% in [8], 97.6% in test [9] and 101% in test [10].

Turning to `CCN(CC)CCN1CNC(=S)NC1`, the growth was 99.2% in test [1]; -70.2% (active) in test [2]; 108% in test [3]; 98.8% in test [4]; 114% in test [5]; 96.5% in test [6]. For the same molecule, the growth was 94.6% in test [7], 106% in test [8], 101% in test [9] and 106% in [10].

The record behind these values is PubChem BioAssay (NCI).
